Each structure is given as a SMILES string. Inconclusive results are not listed. Calls of active or inactive are those of the source. Rule for the calls, unless noted: active = hit-call score of the fitted dose curve at least 0.9, where 1 is the maximum; inconclusive = response in the unintended direction; inactive = score below 0.9.

The target in experiment [1] is zebrafish Estrogen Receptor (ER1), esr1 (gene 259252) (UniProt P57717). Nature of the experiment: ATG_zfER1_XSP2: Attagene TRANS-FACTORIAL Multi-Species (XSP2) HepG2 Assay for zebrafish Estrogen Receptor (ER1) (AID 2283816). In outline:
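HepG2 cells transiently transfected with a GAL4-UAS reporter and a chimeric zebrafish ER1-Gal4 construct, dosed 24 h. Reporter mRNA quantified by RT-PCR, labelling, HpaI digestion and capillary electrophoresis, relative to DMSO.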

Experiment [2] addresses chicken Estrogen Receptor (ERa), ESR1 (gene 396099) (UniProt P06212). Nature of the experiment: ATG_chERa_XSP2: Attagene TRANS-FACTORIAL Multi-Species (XSP2) HepG2 Assay for chicken Estrogen Receptor (ERa) (AID 2283817).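 Note: actives raise reporter signal above DMSO so AC50 reflects ER activation.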 In a few lines: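 HepG2 cells transiently transfected with multiplexed GAL4-UAS reporter units expressing chimeric chicken ERa-Gal4; 24 h compound exposure. Reporter mRNA measured by RT-PCR with 6-FAM labelling, HpaI digestion and capillary electrophoresis; gain-of-signal fitted versus DMSO.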

Experiment [3] has as its system zebrafish Estrogen Receptor (ER2a), gene 317734. Nature of the experiment: ATG_zfER2a_XSP2: Attagene TRANS-FACTORIAL Multi-Species (XSP2) HepG2 Assay for zebrafish Estrogen Receptor (ER2a) (AID 2283818).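 Note: hits raise reporter mRNA so AC50 reflects activation of zebrafish ER2a.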 In outline: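 HepG2 cells transiently transfected with GAL4-UAS reporter units and chimeric zebrafish ER2a-Gal4, exposed 24 h; medium contains 3 nM 6-alpha-fluorotestosterone and 1.5 nM norgestrel. Reporter mRNA quantified by RT-PCR, HpaI digestion, capillary electrophoresis; gain versus DMSO.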

Experiment [4] relates to chicken Androgen Receptor (AR), gene 422165. Nature of the experiment: ATG_chAR_XSP2: Attagene TRANS-FACTORIAL Multi-Species (XSP2) HepG2 Assay for chicken Androgen Receptor (AR) (AID 2283819).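 Note: hits raise reporter mRNA above DMSO so potency is for activation.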 In a few lines:
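HepG2 cells transiently transfected with chicken AR–GAL4 chimeric reporter constructs, stimulated with 3 nM 6-alpha-fluorotestosterone plus 1.5 nM norgestrel, dosed 24 h. Reporter mRNA quantified by RT-PCR and capillary electrophoresis; gain of signal fitted versus DMSO.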

Experiment [5] has as its system frog Estrogen Receptor (ER), gene 398734. Nature of the experiment: ATG_frER1_XSP2: Attagene TRANS-FACTORIAL Multi-Species (XSP2) HepG2 Assay for frog Estrogen Receptor (ER) (AID 2283821).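 Note: hits raise reporter mRNA above DMSO baseline so potency means agonist or activator.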 In outline: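 HepG2, transient MRTU transfection, chimeric NR-GAL4/UAS reporters; 24 h compound exposure, 24-well. Readout: reporter mRNA via RT-PCR + capillary electrophoresis, fluorescence. Positive fit vs DMSO baseline.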

The nature of experiment [6]: ATG_M_19_XSP2: Attagene TRANS-FACTORIAL Multi-Species (XSP2) HepG2 Assay for M32 Transcription Factor (Internal Marker) (AID 2283822). In a few lines: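 Internal background marker in a multi-species nuclear receptor TRANS panel: transfected HepG2 cells exposed 24 h, with 3 nM 6-alpha-fluorotestosterone and 1.5 nM norgestrel present. Readout is RT-PCR of reporter transcripts resolved by capillary electrophoresis, gain-of-signal versus DMSO.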

Experiment [7] concerns zebrafish Estrogen Receptor (ER2b), gene 317733. Nature of the experiment: ATG_zfER2b_XSP2: Attagene TRANS-FACTORIAL Multi-Species (XSP2) HepG2 Assay for zebrafish Estrogen Receptor (ER2b) (AID 2283823).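 Note: fitted upward as reporter gain over DMSO so potency reflects activation.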 In a few lines:
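HepG2 human liver cells transiently transfected with multiplexed GAL4-UAS reporter units expressing chimeric NR-Gal4 proteins; compounds dosed for 24 h. Reporter mRNA quantified by RT-PCR, 6-FAM labelling and capillary electrophoresis; gain-of-signal fitted against DMSO baseline.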

Experiment [8] in a line: ATG_M_32_XSP2: Attagene TRANS-FACTORIAL Multi-Species (XSP2) HepG2 Assay for M19 Transcription Factor (Internal Marker) (AID 2283826). In a few lines:
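Read-out: reporter mRNA quantified by RT-PCR, FAM labeling, HpaI digestion and capillary electrophoresis, 24 h after dosing transfected HepG2 cells. Medium carried 3 nM 6-alpha-fluorotestosterone plus 1.5 nM norgestrel; gain of signal fitted against DMSO.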

In experiment [9] the target is Estrogen receptor (Homo sapiens) (UniProt P03372). Nature of the experiment: ATG_hERa_XSP2: Attagene TRANS-FACTORIAL Multi-Species (XSP2) HepG2 Assay for human Estrogen Receptor (ERa) (AID 2283827). In outline: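 HepG2 cells transiently transfected with multiplexed GAL4-UAS reporters driven by chimeric receptor-Gal4 proteins, dosed 24 h with 3 nM 6-alpha-fluorotestosterone and 1.5 nM norgestrel present. Reporter mRNA by RT-PCR and capillary electrophoresis; gain-of-signal fit versus DMSO.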

The test system of experiment [10] is frog Estrogen Receptor (ER2), gene 100174814. Nature of the experiment: ATG_frER2_XSP2: Attagene TRANS-FACTORIAL Multi-Species (XSP2) HepG2 Assay for frog Estrogen Receptor (ER2) (AID 2283828). In a few lines:
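Human liver HepG2, transient MRTU transfection (TRANS format, exogenous NR–Gal4). 24 h cpd exposure. Total RNA → RT → PCR → FAM label → HpaI cut → CE. Positive direction vs DMSO.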

Experiment [11] has as its target Peroxisome proliferator-activated receptor gamma (Homo sapiens) (UniProt P37231). The experiment is described as follows: ATG_hPPARg_XSP2: Attagene TRANS-FACTORIAL Multi-Species (XSP2) HepG2 Assay for human Peroxisome Proliferator-activated Receptor gamma (PPARg) (AID 2283829).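 Note: actives raise reporter mRNA above DMSO so AC50 reflects PPARg activation.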 In outline: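 Reporter transcripts were measured by RT-PCR, fluorescent labeling, HpaI digestion and capillary electrophoresis, relative to DMSO, 24 h post-dosing. Transiently transfected HepG2 expressed NR-Gal4 chimeras regulating GAL4-UAS reporters; medium contained 3 nM 6-alpha-fluorotestosterone plus 1.5 nM norgestrel.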

The target of experiment [12] is mouse Peroxisome Proliferator-activated Receptor gamma (PPARg), Pparg (gene 19016) (UniProt P37238). The experiment is described as follows: ATG_mPPARg_XSP2: Attagene TRANS-FACTORIAL Multi-Species (XSP2) HepG2 Assay for mouse Peroxisome Proliferator-activated Receptor gamma (PPARg) (AID 2283830).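 Note: hits are gains in reporter mRNA above DMSO so AC50 marks activation.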 In a few lines: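 HepG2 cells transiently transfected with GAL4-UAS reporter units for chimeric NR-Gal4 proteins including mouse PPARg, exposed 24 h; medium contained 3 nM 6-alpha-fluorotestosterone and 1.5 nM norgestrel. Reporter mRNA quantified by RT-PCR, HpaI digestion and capillary electrophoresis, vs DMSO.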

Experiment [13] deals with Nuclear receptor subfamily 1 group I member 2 (Mus musculus) (UniProt O54915). Nature of the experiment: ATG_mPXR_XSP2: Attagene TRANS-FACTORIAL Multi-Species (XSP1) HepG2 Assay for mouse Pregnane X Receptor (PXR) (AID 2283831). In a few lines: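 Reporter transcripts measured after 24 h dosing by RT-PCR with 6-FAM labelling, HpaI digestion and capillary electrophoresis. Transiently transfected HepG2 with NR-Gal4 chimeras; increase over DMSO baseline scored.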

Experiment [14] deals with zebrafish Thyroid Hormone Receptor alpha (TRa), thraa (gene 30670) (UniProt Q98867). The experiment is described as follows: ATG_zfTRa_XSP2: Attagene TRANS-FACTORIAL Multi-Species (XSP1) HepG2 Assay for zebrafish Thyroid Hormone Receptor alpha (TRa) (AID 2283832).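 Note: actives raise zebrafish TRa-Gal4 reporter transcript above DMSO baseline.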 In outline: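 HepG2 cells transiently transfected with multiplexed GAL4-UAS reporter units expressing chimeric NR-Gal4 proteins; 24 h after dosing, reporter mRNA measured by RT-PCR, FAM labelling, HpaI digestion and capillary electrophoresis; gain of signal versus DMSO baseline.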

Experiment [15] deals with zebrafish Peroxisome Proliferator-activated Receptor gamma (PPARg), gene 557037. The experiment is described as follows: ATG_zfPPARg_XSP2: Attagene TRANS-FACTORIAL Multi-Species (XSP2) HepG2 Assay for zebrafish Peroxisome Proliferator-activated Receptor gamma (PPARg) (AID 2283833).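 Note: actives increase reporter signal over DMSO so AC50 reflects activation.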 In outline: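 After 24 h chemical exposure, RNA from transiently transfected HepG2 (chimeric NR-Gal4 TRANS reporters) was reverse-transcribed, PCR-amplified, 6-FAM-labelled, HpaI-cut and sized by capillary electrophoresis. Induction was scored in the positive direction relative to DMSO.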

Experiment [16] relates to turtle Thyroid Hormone Receptor, alpha (TRa), gene 101949057. Nature of the experiment: ATG_trTRa_XSP2: Attagene TRANS-FACTORIAL Multi-Species (XSP1) HepG2 Assay for turtle Thyroid Hormone Receptor, alpha (TRa) (AID 2283834).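 Note: hits raise reporter mRNA over the DMSO baseline so AC50 marks activators.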 In outline:
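Turtle TRa-Gal4 chimera activity in transfected human HepG2 cells: reporter transcripts quantified by RT-PCR, 6-FAM labelling and capillary electrophoresis 24 h post-dosing; positive direction versus DMSO, medium containing 3 nM 6-alpha-fluorotestosterone and 1.5 nM norgestrel.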

A short description of experiment [17]: ATG_M_61_XSP2: Attagene TRANS-FACTORIAL Multi-Species (XSP2) HepG2 Assay for M61 Transcription Factor (Internal Marker) (AID 2283835; active = hit-call score of the fitted dose curve at least 0.9, where 1 is the maximum; inactive = score below 0.9;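 note: active means a rise in signal above the DMSO baseline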). In a few lines:
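HepG2 cells transiently transfected with multiple GAL4-UAS reporter units; 3 nM 6-alpha-fluorotestosterone and 1.5 nM norgestrel present to stimulate androgen receptor. After 24 h compound exposure, reporter mRNA measured by RT-PCR and capillary electrophoresis fluorescence, gain-of-signal versus DMSO baseline.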

For experiment [18], the target named is zebrafish Thyroid Hormone Receptor beta (TRb), thrb (gene 30607) (UniProt Q9PVE4). Nature of the experiment: ATG_zfTRb_XSP2: Attagene TRANS-FACTORIAL Multi-Species (XSP1) HepG2 Assay for zebrafish Thyroid Hormone Receptor beta (TRb) (AID 2283836). In outline:
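HepG2 cells transiently transfected with multiplexed GAL4-UAS reporter units expressing chimeric NR-Gal4 proteins; read 24 h after dosing. Reporter mRNA quantified by RT-PCR, 6-FAM labelling, HpaI digest and capillary electrophoresis; gain of signal fitted relative to DMSO.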

Experiment [19] concerns zebrafish Androgen Receptor (AR), gene 100005148. Nature of the experiment: ATG_zfAR_XSP2: Attagene TRANS-FACTORIAL Multi-Species (XSP2) HepG2 Assay for zebrafish Androgen Receptor (AR) (AID 2283825).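 Note: hits raise reporter mRNA above DMSO so AC50 reflects agonist-type gain.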 In a few lines: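 Zebrafish AR–GAL4 chimera transiently expressed with GAL4-UAS reporter in HepG2 cells, co-stimulated with 3 nM 6-alpha-fluorotestosterone and 1.5 nM norgestrel; 24 h dosing, reporter mRNA read by RT-PCR/capillary electrophoresis versus DMSO.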

Chain of Peroxisome proliferator-activated receptor gamma (Homo sapiens) (P37231 whole entry, looked up, the tested form may be a part): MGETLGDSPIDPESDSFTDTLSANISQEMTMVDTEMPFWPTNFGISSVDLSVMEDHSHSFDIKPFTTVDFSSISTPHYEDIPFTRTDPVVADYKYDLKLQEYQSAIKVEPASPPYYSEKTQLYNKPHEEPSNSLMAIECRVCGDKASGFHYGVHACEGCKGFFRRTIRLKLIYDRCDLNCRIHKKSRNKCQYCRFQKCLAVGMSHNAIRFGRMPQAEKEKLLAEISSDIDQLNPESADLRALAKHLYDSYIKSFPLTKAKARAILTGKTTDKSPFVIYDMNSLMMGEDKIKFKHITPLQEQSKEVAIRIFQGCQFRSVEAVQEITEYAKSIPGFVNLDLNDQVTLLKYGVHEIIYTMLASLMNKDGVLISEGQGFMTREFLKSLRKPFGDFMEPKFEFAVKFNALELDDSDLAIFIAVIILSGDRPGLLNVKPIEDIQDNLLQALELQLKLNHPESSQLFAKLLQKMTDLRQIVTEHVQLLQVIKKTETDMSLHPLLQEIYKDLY
Chain of Estrogen receptor (Homo sapiens) (P03372 whole entry, looked up, the tested form may be a part): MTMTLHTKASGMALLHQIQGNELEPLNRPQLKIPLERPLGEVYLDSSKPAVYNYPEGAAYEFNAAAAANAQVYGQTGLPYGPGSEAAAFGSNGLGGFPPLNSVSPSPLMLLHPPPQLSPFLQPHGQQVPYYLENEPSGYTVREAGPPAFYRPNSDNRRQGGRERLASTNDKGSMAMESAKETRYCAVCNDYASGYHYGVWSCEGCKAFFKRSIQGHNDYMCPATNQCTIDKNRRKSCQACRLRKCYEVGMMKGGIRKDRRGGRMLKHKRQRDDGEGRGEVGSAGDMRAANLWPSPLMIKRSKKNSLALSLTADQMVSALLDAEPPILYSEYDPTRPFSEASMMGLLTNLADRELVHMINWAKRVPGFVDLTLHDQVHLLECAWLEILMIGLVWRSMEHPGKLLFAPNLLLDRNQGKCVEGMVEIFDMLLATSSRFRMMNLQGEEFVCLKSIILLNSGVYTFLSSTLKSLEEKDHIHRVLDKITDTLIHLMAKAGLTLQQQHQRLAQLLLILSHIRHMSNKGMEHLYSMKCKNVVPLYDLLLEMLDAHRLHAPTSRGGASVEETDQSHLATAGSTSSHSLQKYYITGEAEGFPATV
Chain of Nuclear receptor subfamily 1 group I member 2 (Mus musculus) (O54915 whole entry, looked up, the tested form may be a part): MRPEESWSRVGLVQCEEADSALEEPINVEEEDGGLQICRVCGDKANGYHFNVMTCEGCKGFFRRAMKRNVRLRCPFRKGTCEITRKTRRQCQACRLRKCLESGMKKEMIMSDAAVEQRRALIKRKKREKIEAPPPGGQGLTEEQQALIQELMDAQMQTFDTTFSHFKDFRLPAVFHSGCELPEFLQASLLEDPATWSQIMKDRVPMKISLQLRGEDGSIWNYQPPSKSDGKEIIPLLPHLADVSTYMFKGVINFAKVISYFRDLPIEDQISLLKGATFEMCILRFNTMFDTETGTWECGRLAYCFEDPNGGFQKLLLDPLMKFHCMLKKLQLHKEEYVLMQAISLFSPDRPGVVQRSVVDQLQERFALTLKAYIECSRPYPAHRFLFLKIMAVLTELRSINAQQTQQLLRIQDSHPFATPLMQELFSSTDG
Chain of mouse Peroxisome Proliferator-activated Receptor gamma (PPARg), Pparg (gene 19016) (P37238 whole entry, looked up, the tested form may be a part): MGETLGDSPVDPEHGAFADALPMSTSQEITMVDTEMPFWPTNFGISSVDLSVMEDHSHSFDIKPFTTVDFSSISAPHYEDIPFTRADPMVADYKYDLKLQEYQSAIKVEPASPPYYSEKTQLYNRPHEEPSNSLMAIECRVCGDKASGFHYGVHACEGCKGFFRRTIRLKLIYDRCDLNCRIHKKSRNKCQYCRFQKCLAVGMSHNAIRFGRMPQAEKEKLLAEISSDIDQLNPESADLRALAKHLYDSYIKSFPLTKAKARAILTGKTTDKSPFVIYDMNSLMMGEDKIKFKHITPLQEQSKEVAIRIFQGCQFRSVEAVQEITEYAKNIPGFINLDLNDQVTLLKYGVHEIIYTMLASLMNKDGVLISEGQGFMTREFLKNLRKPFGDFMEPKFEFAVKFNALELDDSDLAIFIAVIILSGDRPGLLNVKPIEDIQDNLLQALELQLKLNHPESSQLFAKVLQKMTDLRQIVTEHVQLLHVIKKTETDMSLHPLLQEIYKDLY
Chain of chicken Estrogen Receptor (ERa), ESR1 (gene 396099) (P06212 whole entry, looked up, the tested form may be a part): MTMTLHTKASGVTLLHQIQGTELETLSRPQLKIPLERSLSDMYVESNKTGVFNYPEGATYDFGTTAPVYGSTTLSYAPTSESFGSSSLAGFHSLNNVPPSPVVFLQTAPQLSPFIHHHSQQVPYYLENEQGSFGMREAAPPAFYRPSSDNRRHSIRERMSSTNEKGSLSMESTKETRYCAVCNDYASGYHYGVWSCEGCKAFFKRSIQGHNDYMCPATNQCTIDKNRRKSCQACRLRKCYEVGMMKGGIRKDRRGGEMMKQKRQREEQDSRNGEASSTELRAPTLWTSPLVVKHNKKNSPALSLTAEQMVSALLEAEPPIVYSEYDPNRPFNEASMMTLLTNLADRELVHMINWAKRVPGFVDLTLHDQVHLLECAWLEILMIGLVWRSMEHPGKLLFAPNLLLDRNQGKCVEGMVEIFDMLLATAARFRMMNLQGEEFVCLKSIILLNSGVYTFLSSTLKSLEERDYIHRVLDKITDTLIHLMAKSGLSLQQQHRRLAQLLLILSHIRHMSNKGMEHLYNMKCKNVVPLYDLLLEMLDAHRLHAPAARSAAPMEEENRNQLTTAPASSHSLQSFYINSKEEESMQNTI
Chain of zebrafish Estrogen Receptor (ER1), esr1 (gene 259252) (P57717 whole entry, looked up, the tested form may be a part): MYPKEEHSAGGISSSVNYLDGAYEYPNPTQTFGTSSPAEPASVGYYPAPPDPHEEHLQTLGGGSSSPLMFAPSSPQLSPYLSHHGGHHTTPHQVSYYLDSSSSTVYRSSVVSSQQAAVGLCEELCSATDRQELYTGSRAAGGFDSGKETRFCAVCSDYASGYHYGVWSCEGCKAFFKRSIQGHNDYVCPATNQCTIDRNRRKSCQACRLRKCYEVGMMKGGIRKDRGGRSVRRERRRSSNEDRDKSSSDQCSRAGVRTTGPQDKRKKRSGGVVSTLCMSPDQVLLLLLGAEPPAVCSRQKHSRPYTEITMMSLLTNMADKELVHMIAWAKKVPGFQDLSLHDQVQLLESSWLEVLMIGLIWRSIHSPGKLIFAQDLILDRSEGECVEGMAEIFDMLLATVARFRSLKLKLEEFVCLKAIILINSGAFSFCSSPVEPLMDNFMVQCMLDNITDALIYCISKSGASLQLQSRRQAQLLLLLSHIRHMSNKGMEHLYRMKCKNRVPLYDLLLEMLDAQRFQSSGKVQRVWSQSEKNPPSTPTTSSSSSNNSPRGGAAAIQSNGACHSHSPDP
Chain of zebrafish Thyroid Hormone Receptor alpha (TRa), thraa (gene 30670) (Q98867 whole entry, looked up, the tested form may be a part): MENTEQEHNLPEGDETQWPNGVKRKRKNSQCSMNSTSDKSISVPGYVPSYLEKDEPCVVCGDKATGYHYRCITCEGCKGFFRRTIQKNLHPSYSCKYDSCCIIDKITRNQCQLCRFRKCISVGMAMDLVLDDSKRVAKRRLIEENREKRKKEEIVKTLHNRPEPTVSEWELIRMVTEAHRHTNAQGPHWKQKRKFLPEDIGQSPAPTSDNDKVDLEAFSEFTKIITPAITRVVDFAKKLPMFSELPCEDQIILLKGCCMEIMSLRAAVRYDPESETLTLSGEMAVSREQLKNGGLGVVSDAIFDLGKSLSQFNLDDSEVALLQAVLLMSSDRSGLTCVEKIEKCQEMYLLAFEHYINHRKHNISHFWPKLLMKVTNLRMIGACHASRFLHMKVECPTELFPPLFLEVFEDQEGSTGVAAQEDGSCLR
Chain of zebrafish Thyroid Hormone Receptor beta (TRb), thrb (gene 30607) (Q9PVE4 whole entry, looked up, the tested form may be a part): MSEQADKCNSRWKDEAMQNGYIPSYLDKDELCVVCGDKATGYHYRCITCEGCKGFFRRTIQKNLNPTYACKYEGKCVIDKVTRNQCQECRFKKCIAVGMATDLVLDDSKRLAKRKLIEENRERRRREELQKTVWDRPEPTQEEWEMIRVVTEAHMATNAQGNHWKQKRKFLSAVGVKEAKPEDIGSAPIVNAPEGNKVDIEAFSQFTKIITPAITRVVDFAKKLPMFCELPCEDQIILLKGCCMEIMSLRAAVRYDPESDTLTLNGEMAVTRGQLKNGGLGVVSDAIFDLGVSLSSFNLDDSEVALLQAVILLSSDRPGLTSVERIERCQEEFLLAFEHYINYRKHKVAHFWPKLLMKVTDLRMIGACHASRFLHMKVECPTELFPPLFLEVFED

On to `CSC(=O)c1c(C(F)F)nc(C(F)(F)F)c(C(=O)SC)c1CC(C)C`, for which the molecule was called inactive in experiment [1], in [2], in [3], in experiment [4], in experiment [5] and in experiment [6]. Besides, in experiment [8], the outcome was inactive. For the same molecule, the AC50 (in general, the concentration at which the activity in the assay is half-maximal) in [7] is 15.7 µM (active); in experiment [9] it was 3.05 µM (active); in experiment [10], 5.69 µM (active); in experiment [11], 6.53 µM (active); in experiment [12], 5.52 µM (active); in experiment [13] it was 0.442 µM (active).
Turning to `CCN(CC)C(=O)C(C)Oc1cccc2ccccc12` (centres undefined), the call in [1], in [3], in [5], in [8], in experiment [14] and in experiment [15] was inactive. Besides, the result in [16], in experiment [17] and in experiment [18] was inactive. In addition, the AC50 in experiment [2] is 7.35 µM (active); in experiment [7], 65.7 µM (active); in [9] it was 7.99 µM (active); in experiment [10], 25.5 µM (active); in experiment [11] it was 39.8 µM (active); in [12], 42.6 µM (active). The AC50 in experiment [13] was 6.17 µM (active).
With `Cc1c(COC(=O)[C@@H]2[C@H](/C=C(\Cl)C(F)(F)F)C2(C)C)cccc1-c1ccccc1`, the molecule was called inactive in experiment [1], in experiment [3], in experiment [6], in [19], in [11] and in experiment [12]. Also, the call in experiment [14], in experiment [16] and in experiment [18] was inactive. The AC50 was 30.5 µM (active) in experiment [2]; 49.3 µM (active) in [5]; 100 µM (active) in experiment [7]; 26.1 µM (active) in experiment [9]; 100 µM (active) in [10]; 2 µM (active) in experiment [13].
